# Laboratory results: PubChem BioAssay (EPA / NIEHS)
# Several values for one entry are separate records, joined by “and”; a condition that tells them apart may be missing. Equal entries are not always repeated. Inconclusive results are not listed. Activity calls are given as the source filed them. The calls were made as follows: active = hit-call score of the fitted dose curve at least 0.9, where 1 is the maximum; inconclusive = response in the unintended direction; inactive = score below 0.9.
# Target: Cellular tumor antigen p53 (Homo sapiens) (UniProt P04637)
# Sequence (P04637 whole entry, looked up): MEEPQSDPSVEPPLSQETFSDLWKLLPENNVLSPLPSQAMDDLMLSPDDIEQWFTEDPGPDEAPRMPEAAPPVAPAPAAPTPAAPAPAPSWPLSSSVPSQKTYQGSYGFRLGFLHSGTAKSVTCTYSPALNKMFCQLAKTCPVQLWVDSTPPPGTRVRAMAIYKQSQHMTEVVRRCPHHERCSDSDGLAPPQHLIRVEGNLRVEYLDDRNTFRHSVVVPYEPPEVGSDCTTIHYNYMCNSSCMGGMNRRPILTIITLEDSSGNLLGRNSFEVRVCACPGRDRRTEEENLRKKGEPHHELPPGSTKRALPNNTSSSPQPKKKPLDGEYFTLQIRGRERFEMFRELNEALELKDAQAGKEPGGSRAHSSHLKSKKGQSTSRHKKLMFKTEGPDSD
# Assay: TOX21_p53_BLA_p5_ratio: Tox21 HCT-116 p53 Agonism Beta-lactamase Assay, Ratio, Phase 5 (AID 2283599)
# Source text: TOX21_p53_BLA_p5 is a cell-based, single-readout assay that uses HCT116, a human intestinal cell line, […] in a 1536-well plate.TOX21_p53_BLA_p5_ratio is an assay readout measuring reporter gene via receptor activity and designed using inducible reporter (beta lactamase induction) detected with GAL4 b-lactamase reporter gene. The signal is derived from the ratio of cleaved (ch2) to uncleaved (ch1) reporter gene substrate used as the measure of target activity.Data from the assay component TOX21_p53_BLA_p5_ratio was analyzed into 1 assay endpoint. This assay endpoint, TOX21_p53_BLA_p5_ratio, was analyzed in the positive analysis fitting direction relative to DMSO as the negative control and baseline of activity. Using a type of inducible reporter, gain-of-signal activity can be used to understand changes in the reporter gene as they relate to the gene TP53. Furthermore, this assay endpoint can be referred to as a primary readout, because this assay has produced multiple assay endpoints and this ratio serves a reporter gene function to understand target activity. To generalize the intended target to other relatable targets, this assay endpoint is annotated to the DNA binding intended target family, where the subfamily is tumor suppressor.
# Thawing Method: Place 14 mL of pre-warmed thaw medium into a 15 mL of conical tub. Remove the vial of cells to be thawed from liquid nitrogen and thaw rapidly by placing at 37C in a water bath with gentle agitation for 1-2 minutes. Decontaminate the vial by wiping with 70% ethanol before opening in a biological safety cabinet. Transfer the vial contents drop-wise into 14 mL of thaw medium in a sterile 15-mL conical tub. Centrifuge cells at 900 rpm for 4 minutes and resuspend in thaw medium. Transfer contents to the T75 tissue culture flask containing Thaw Medium and place flask in a humidified 37C/5% CO2 incubator. Switch to growth medium at first passage.Propagation Method: Aspirate medium, rinse once in DPBS, add 0.25% Trypsin/EDTA and swirl to coat the cell evenly. Add an equal volume of Growth Medium to inactivate Trypsin after 2-3 minutes incubation at 37C. Centrifuge cells at 900 rpm for 4 minutes and resuspend in growth medium. Cell should be passage or fed at least twice a week.Assay Protocol: Harvest cells from culture in growth medium and resuspend in assay medium. 2.2 Dispense 4000 cells/5 uL/well into 1536-well black/clear bottom plates using a Multidrop dispenser. After the cells were incubated at 37C for 5 hours, 23 nL of compounds dissolved in DMSO were transferred to the assay plate by a PinTool resulting in a 217-fold dilution. Incubate the plates for 16 hours at 37C, 5% CO2. Add 1 uL of 6X LiveBLAzer FRET B/G (CCF4-AM) Substrate Mixture to each well using a BioRAPTR dispenser and incubate the plates at room temperature for 2 hours. Measure fluorescence intensity at 460 and 530 nm emission and 405 nm excitation by an Envision detector. Data is expressed as the ratio of 460nm/530nm emissions. Add 4 uL of Cell-titer Glo to each well using BioRAPTR and incubate the plates at room temperature for 2 hours. Measure fluorescence intensity by a VewLux plate reader.
SMILES,outcome,AC50
O=[N+]([O-])c1cccc2ccccc12,inactive,
CCCCC(CC)C(=O)Cl (stereo not given),inactive,
O=C(O)COc1ccc(Cl)cc1,inactive,
ClCCCCl,inactive,
C=CC(=O)[O][Sn]([CH2]CCC)([CH2]CCC)[CH2]CCC,,13.4 µM (active)
Brc1ccc(Br)cc1,inactive,
Nc1ccc(Br)cc1,inactive,
[F][Sn]([c]1ccccc1)([c]1ccccc1)[c]1ccccc1,,18.3 µM (active)
Cc1cc(Cl)ccc1OCCCC(=O)O,inactive,
CCC[CH2][Sn]([CH2]CCC)([CH2]CCC)[CH2]CCC,,44.3 µM (active)
CCC(C)(C#N)N=NC(C)(C#N)CC (stereo not given),inactive,
O=CCCl,inactive,
CC(C)CC(C)(c1ccc(O)cc1)c1ccc(O)cc1,,84.6 µM (active) and 86.8 µM (active)
Cc1c([N+](=O)[O-])c(C)c([N+](=O)[O-])c(C(C)(C)C)c1[N+](=O)[O-],inactive,
CCCCCCCCCCCCCCC(Br)C(=O)O (stereo not given),,70.6 µM (active)
C=C(C)C(=O)OCC(CC)CCCC (stereo not given),inactive,
COP(=S)(OC)Oc1cc(Cl)c(I)cc1Cl,inactive,
O=C(NC(=O)c1c(F)cccc1F)Nc1cc(Cl)c(OC(F)(F)C(F)C(F)(F)F)cc1Cl (stereo not given),inactive,
CCOP(=O)(OCC)OC(=CCl)c1ccc(Cl)cc1Cl,inactive,
O=S1(=O)OC(c2cc(Br)c(O)c(Br)c2)(c2cc(Br)c(O)c(Br)c2)c2ccccc21,inactive,

SMILES,outcome,AC50
Clc1cnc(Oc2ccc(Oc3ncc(Cl)cc3Cl)cc2)c(Cl)c1,inactive,
O=C=Nc1ccc(Cl)cc1,inactive,
O=[N+]([O-])c1ccc(Nc2ccccc2)cc1,,52.5 µM (active) and 84.9 µM (active)
N#CS,inactive,
CC1(C)[C@H](C(=O)O[C@H](C#N)c2cccc(Oc3ccccc3)c2)[C@@H]1/C=C(\Cl)C(F)(F)F,inactive,
Cc1ccccc1OP(=O)(Oc1ccccc1C)Oc1ccccc1C,inactive,
O=C1C[C@@H]2OCC=C3CN4CC[C@]56c7ccccc7N1[C@H]5[C@H]2[C@H]3C[C@H]46,inactive,
BrCc1ccc(Br)cc1,inactive,
CCOC(=O)CCN(SN(C)C(=O)Oc1cccc2c1OC(C)(C)C2)C(C)C,inactive,
Clc1cc(C(Cl)(Cl)Cl)cnc1Cl,inactive,
CN(C)[C@@H]1C(=O)C(C(N)=O)=C(O)[C@@]2(O)C(=O)C3=C(O)c4c(O)ccc(Cl)c4[C@@](C)(O)[C@H]3C[C@@H]12,inactive,
O=C(CCl)NCO,inactive,
C=CC(=O)OCC(COC(=O)C=C)(COC(=O)C=C)COC(=O)C=C,inactive,
O=[N+]([O-])c1cc([As](=O)(O)O)ccc1O,inactive,
Cl[C@H]1OCCO[C@@H]1Cl,inactive,
O=[N+]([O-])c1ccccc1O,inactive,
CN(C)c1ccc(N=O)cc1,,83.8 µM (active) and 86.6 µM (active)
CCCCOC(=O)COC(=O)c1ccccc1C(=O)OCCCC,inactive,
COc1ccc(N)cc1,inactive,
O=C(NC(=O)c1c(F)cccc1F)Nc1cc(Cl)c(Oc2ncc(C(F)(F)F)cc2Cl)c(Cl)c1,,13.7 µM (active)
